Experimental data from PubChem BioAssay AID1159580 (chemical genetic matrix, 2015).
The whole screen tested about 5,500 compounds, of which about 2,000 (36%) were called active. Another 18% or so got no clear call; they are omitted. Cut-off read from the data, not from the text of the source: active = normalized growth mostly below about 0.91 (no sharp cut-off); inconclusive = no clear call, values can overlap the other calls; inactive = mostly above about 0.92. The list shows a part of the results.

Assay: chemical genetic growth profiling, strain panel (AID 1159580);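 note: tested at 20 µM; growth read once vehicle control cultures reached saturation at 30 °C; 1 = growth at the plate median or of vehicle wells; lower values mean less growth of the strain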
Conditions: growth OD

Measured: normalized growth

O=C1CC(c2ccc(O)cc2)Oc2ccccc21 (stereo unspecified)
active: S. cerevisiae deletion strains, locus YAL013W, strain DEP1, stronger effect = lower value 0.894 | S. cerevisiae deletion strains, locus YCL029C, strain bik1, stronger effect = lower value 0.858 | S. cerevisiae deletion strains, locus YDL035C, strain GPR1, stronger effect = lower value 0.844 | S. cerevisiae deletion strains, locus YDL074C, strain BRE1, stronger effect = lower value 0.632 | S. cerevisiae deletion strains, locus YDL101C, strain DUN1, stronger effect = lower value 0.862 | S. cerevisiae deletion strains, locus YDL134C, strain PPH21, stronger effect = lower value 0.798 | S. cerevisiae deletion strains, locus YDL192W, strain arf1, stronger effect = lower value 0.818 | S. cerevisiae deletion strains, locus YDR101C, strain arx1, stronger effect = lower value 0.865 | S. cerevisiae deletion strains, locus YDR162C, strain NBP2, stronger effect = lower value 0.489 | S. cerevisiae deletion strains, locus YDR318W, strain mcm21, stronger effect = lower value 0.746 | S. cerevisiae deletion strains, locus YDR388W, stronger effect = lower value 0.897 | S. cerevisiae deletion strains, locus YDR502C, strain sam2, stronger effect = lower value 0.815 | S. cerevisiae deletion strains, locus YEL061C, strain CIN8, stronger effect = lower value 0.879 | S. cerevisiae deletion strains, locus YER110C, stronger effect = lower value 0.855 | S. cerevisiae deletion strains, locus YER155C, strain BEM2, stronger effect = lower value 0.769 | S. cerevisiae deletion strains, locus YER167W, strain BCK2, stronger effect = lower value 0.687 | S. cerevisiae deletion strains, locus YGL086W, strain mad1, stronger effect = lower value 0.848 | S. cerevisiae deletion strains, locus YGL248W, strain PDE1, stronger effect = lower value 0.795 | S. cerevisiae deletion strains, locus YGR078C, strain PAC10, stronger effect = lower value 0.694 | S. cerevisiae deletion strains, locus YGR135W, strain pre9, stronger effect = lower value 0.787 | S. cerevisiae deletion strains, locus YGR229C, strain SMI1, stronger effect = lower value 0.538 | S. cerevisiae deletion strains, locus YGR252W, strain gcn5, stronger effect = lower value 0.718 | S. cerevisiae deletion strains, locus YHR030C, strain SLT2, stronger effect = lower value 0.704 | S. cerevisiae deletion strains, locus YHR079C, strain IRE1 (second series), stronger effect = lower value 0.8 | S. cerevisiae deletion strains, locus YHR094C, strain hxt1, stronger effect = lower value 0.917 | S. cerevisiae deletion strains, locus YHR129C, strain ARP1, stronger effect = lower value 0.795 | S. cerevisiae deletion strains, locus YIL066C, strain RNR3, stronger effect = lower value 0.851 | S. cerevisiae deletion strains, locus YIR030C, strain dcg1, stronger effect = lower value 0.86 | S. cerevisiae deletion strains, locus YJL095W, strain BCK1, stronger effect = lower value 0.386 | S. cerevisiae deletion strains, locus YJL134W, strain LCB3, stronger effect = lower value 0.919 | S. cerevisiae deletion strains, locus YJL168C, strain set2, stronger effect = lower value 0.926 | S. cerevisiae deletion strains, locus YJL187C, strain SWE1 (second series), stronger effect = lower value 0.817 | S. cerevisiae deletion strains, locus YJR043C, strain POL32, stronger effect = lower value 0.76 | S. cerevisiae deletion strains, locus YJR075W, strain HOC1, stronger effect = lower value 0.755 | S. cerevisiae deletion strains, locus YKL068W, stronger effect = lower value 0.924 | S. cerevisiae deletion strains, locus YKL085W, strain MDH1 (second series), stronger effect = lower value 0.923 | S. cerevisiae deletion strains, locus YKL085W, strain MDH1, stronger effect = lower value 0.923 | S. cerevisiae deletion strains, locus YKL190W, strain CNB1, stronger effect = lower value 0.874 | S. cerevisiae deletion strains, locus YKR001C, strain vps1, stronger effect = lower value 0.598 | S. cerevisiae deletion strains, locus YLR039C, strain RIC1, stronger effect = lower value 0.479 | S. cerevisiae deletion strains, locus YLR058C, strain SHM2, stronger effect = lower value 0.829 | S. cerevisiae deletion strains, locus YLR262C, strain YPT6, stronger effect = lower value 0.498 | S. cerevisiae deletion strains, locus YLR268W, strain sec22, stronger effect = lower value 0.784 | S. cerevisiae deletion strains, locus YLR330W, strain CHS5, stronger effect = lower value 0.82 | S. cerevisiae deletion strains, locus YLR342W, strain FKS1 (second series), stronger effect = lower value 0.563 | S. cerevisiae deletion strains, locus YLR418C, strain cdc73, stronger effect = lower value 0.471 | S. cerevisiae deletion strains, locus YML016C, strain PPZ1, stronger effect = lower value 0.905 | S. cerevisiae deletion strains, locus YML032C, strain rad52, stronger effect = lower value 0.696 | S. cerevisiae deletion strains, locus YML124C, strain tub3, stronger effect = lower value 0.918 | S. cerevisiae deletion strains, locus YMR078C, strain ctf18, stronger effect = lower value 0.808 | S. cerevisiae deletion strains, locus YMR223W, strain ubp8, stronger effect = lower value 0.807 | S. cerevisiae deletion strains, locus YMR263W, strain SAP30, stronger effect = lower value 0.823 | S. cerevisiae deletion strains, locus YMR307W, strain GAS1, stronger effect = lower value 0.56 | S. cerevisiae deletion strains, locus YNL067W, strain RPL9B, stronger effect = lower value 0.81 | S. cerevisiae deletion strains, locus YNL153C, strain GIM3, stronger effect = lower value 0.837 | S. cerevisiae deletion strains, locus YNL233W, strain BNI4, stronger effect = lower value 0.73 | S. cerevisiae deletion strains, locus YNL250W, strain rad50, stronger effect = lower value 0.876 | S. cerevisiae deletion strains, locus YNL271C, strain bni1, stronger effect = lower value 0.915 | S. cerevisiae deletion strains, locus YNL298W, strain CLA4, stronger effect = lower value 0.903 | S. cerevisiae deletion strains, locus YNL307C, strain MCK1, stronger effect = lower value 0.176 | S. cerevisiae deletion strains, locus YNL322C, strain KRE1, stronger effect = lower value 0.9 | S. cerevisiae deletion strains, locus YOL006C, strain TOP1, stronger effect = lower value 0.462 | S. cerevisiae deletion strains, locus YOL147C, strain pex11, stronger effect = lower value 0.662 | S. cerevisiae deletion strains, locus YOR136W, strain idh2, stronger effect = lower value 0.92 | S. cerevisiae deletion strains, locus YOR144C, strain elg1, stronger effect = lower value 0.911 | S. cerevisiae deletion strains, locus YOR184W, strain ser1, stronger effect = lower value 0.465 | S. cerevisiae deletion strains, locus YOR316C, strain cot1, stronger effect = lower value 0.916 | S. cerevisiae deletion strains, locus YPL055C, strain LGE1, stronger effect = lower value 0.712 | S. cerevisiae deletion strains, locus YPR119W, strain clb2, stronger effect = lower value 0.89 | S. cerevisiae deletion strains, locus YPR163C, strain tif3, stronger effect = lower value 0.451 | S. cerevisiae deletion strains, strain wtn01, stronger effect = lower value 0.807 | S. cerevisiae strains, strain wild type, stronger effect = lower value 0.838
inactive: S. cerevisiae deletion strains, locus YBR021W, strain FUR4, stronger effect = lower value 0.896 | S. cerevisiae deletion strains, locus YBR229C, strain ROT2, stronger effect = lower value 0.918 | S. cerevisiae deletion strains, locus YDL185W, strain tfp1, stronger effect = lower value 0.907 | S. cerevisiae deletion strains, locus YDR150W, strain NUM1, stronger effect = lower value 0.919 | S. cerevisiae deletion strains, locus YGL078C, strain dbp3, stronger effect = lower value 0.944 | S. cerevisiae deletion strains, locus YHR200W, strain rpn10, stronger effect = lower value 0.924 | S. cerevisiae deletion strains, locus YIL073C, strain SPO22, stronger effect = lower value 0.786 | S. cerevisiae deletion strains, locus YIL125W, strain kgd1, stronger effect = lower value 0.94 | S. cerevisiae deletion strains, locus YKL009W, strain mrt4, stronger effect = lower value 0.976 | S. cerevisiae deletion strains, locus YLR102C, strain apc9, stronger effect = lower value 0.928 | S. cerevisiae deletion strains, locus YLR371W, strain rom2, stronger effect = lower value 0.927 | S. cerevisiae deletion strains, locus YNL128W, strain TEP1, stronger effect = lower value 0.923 | S. cerevisiae deletion strains, locus YNR052C, strain pop2, stronger effect = lower value 0.92 | S. cerevisiae deletion strains, locus YOL012C, strain htz1 0.38 | S. cerevisiae deletion strains, locus YOR061W, strain CKA2, stronger effect = lower value 0.931 | S. cerevisiae deletion strains, locus YOR069W, strain VPS5, stronger effect = lower value 0.946 | S. cerevisiae deletion strains, locus YPL241C, strain CIN2, stronger effect = lower value 0.935 | S. cerevisiae deletion strains, locus YPR141C, strain kar3, stronger effect = lower value 0.923 | S. cerevisiae deletion strains, locus YPR167C, strain met16, stronger effect = lower value 0.93
